# High-throughput results (PubChem BioAssay)
# RORg inh = ROR gamma (mouse) transcription inhibition; P51450; Drosophila S2 Gal4-RORgamma UAS-luciferase reporter, 20 h; Potency, µM (series often up to 53.6 µM), for inactives: top-dose activity change, negative = inhibition, usual class: inhibitors; actives 5.4% (n = 310,000); AID 2551; further: nearly all actives have a fitted effect of over 60% in size
#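 Stably transfected Drosophila Schneider cells are the test system, with ROR gamma fused to Gal4 and luciferase under UAS control; luminescence is read after 20 hr of 700 uM copper sulfate induction at ambient temperature.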
# ELG1 repair inh = blocks ELG1-dependent DNA repair in HEK293T cells | Potency, µM (series often up to 46.1 µM), for the others: top-dose activity change, negative = inhibition, most hits filed as inhibitors | AID 504467 | HEK293T ELG1-luciferase reporter, luminescence, 16 h; DNA damage induced by 5-fluorouridine | actives 2.3% (n = 330,000); further: nearly all actives have a fitted effect of over 55% in size
#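 Cells (2,000 per well) received 5-fluorouridine plus test compound or DMSO and were incubated 16 hr at 37 °C, 5% CO2. Luciferase activity was read by luminescence 30 min after ONE-Glo addition; signal suppression marked inhibition of damage-induced ELG1 function.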
# TDP1 cell noCPT = qHTS for Inhibitors of human tyrosyl-DNA phosphodiesterase 1 (TDP1): qHTS in cells in absence of CPT. Potency, µM (top dose mostly 46.2 µM), for inactives: at the top dose activity change, negative = growth inhibition, actives largely listed as inhibitors. actives 15% (n = 420,000). DT40 Tdp1-/- hTDP1 cells, no CPT, ATP luminescence, 48 h. AID 686978, 2013; further: nearly all actives have a fitted effect of over 55% in size
#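 Stably hTDP1-transfected Tdp1-null chicken DT40 cells were treated with library compounds minus camptothecin and grown for at least 48 hr at 37 °C, after which cellular ATP was quantified by luminescence.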
# DT40 TDP1 CPT = growth inhibition of DT40 Tdp1-/-;hTDP1 cells with camptothecin (screen for TDP1 inhibitors); AID 686979; chicken DT40 Tdp1-/-;hTDP1 cells + 20 nM CPT, ATP luminescence, 48 h; Potency, µM (highest dose often 46.2 µM), for inactives: at the top dose activity change, negative = growth inhibition, most hits filed as inhibitors; actives 12% (n = 420,000); further: nearly all actives have a fitted effect of over 55% in size
#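 Cell growth measured by CellTiter-Glo luminescence after a minimum 48 h, 37 C compound exposure with 20 nM CPT in Tdp1-knockout DT40 cells stably expressing hTDP1, seeded 400/well; qHTS titration format.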
# ALOX12 inh = blocks human arachidonate 12S-lipoxygenase; AID 1671190; Potency, µM (series often up to 108 µM), inactives show at the highest dose activity change, negative = inhibition, most hits filed as inhibitors; purified 12hLO, xylenol orange hydroperoxide absorbance; P18054; actives 1.1% (n = 580,000)
# Target sequence (P18054 whole entry, looked up): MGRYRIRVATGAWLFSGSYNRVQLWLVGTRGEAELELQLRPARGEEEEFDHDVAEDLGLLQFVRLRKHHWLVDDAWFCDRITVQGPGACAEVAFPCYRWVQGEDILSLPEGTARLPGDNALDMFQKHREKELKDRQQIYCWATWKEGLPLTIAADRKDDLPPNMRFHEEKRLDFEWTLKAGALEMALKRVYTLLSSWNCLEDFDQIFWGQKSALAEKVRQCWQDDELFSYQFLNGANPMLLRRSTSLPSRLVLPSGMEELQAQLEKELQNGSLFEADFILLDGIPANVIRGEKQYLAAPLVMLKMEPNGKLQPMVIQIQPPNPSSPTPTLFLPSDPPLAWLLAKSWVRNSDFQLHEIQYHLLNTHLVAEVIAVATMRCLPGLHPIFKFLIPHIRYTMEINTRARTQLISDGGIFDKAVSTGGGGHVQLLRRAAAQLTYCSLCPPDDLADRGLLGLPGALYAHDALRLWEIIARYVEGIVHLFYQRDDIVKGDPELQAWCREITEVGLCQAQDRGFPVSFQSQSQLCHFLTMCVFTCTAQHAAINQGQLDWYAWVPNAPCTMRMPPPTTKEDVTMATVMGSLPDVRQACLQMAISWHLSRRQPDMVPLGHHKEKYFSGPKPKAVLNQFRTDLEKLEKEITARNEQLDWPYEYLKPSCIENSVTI
#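 Purified human 12hLO at 150 nM in 25 mM Hepes, 0.01% Triton X-100, pH 7.0, preincubated 15 min at room temperature with compound. Reaction started with 40 uM arachidonic acid, 30 min at room temperature. Hydroperoxide measured by Fe-xylenol orange, 573/405 nm absorbance ratio.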
# VP16 counter = Gal4-VP16 reporter inhibition counter-screen | Drosophila S2 Gal4-VP16 UAS-luciferase, luminescence, 20 h | actives 3.5% (n = 310,000) | Potency, µM (top dose mostly 53.6 µM), inactives show at the highest dose activity, negative = inhibition, hits mostly inhibitors;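 further: Gal4-VP16 expression switched on by copper sulfate through the metallothionein promoter; nearly all actives have a fitted effect of over 50% in size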
# * = called active by the depositor; ? = inconclusive; · = no result given; [ ] = dose if it differs, or a comment. The list is not random: actives were taken first. Their share in the collection is about 15%. The call rests on the fitted dose curve; in most records, active means well fitted curve in the direction sought with a large enough effect; inconclusive means small, poorly fitted or top-dose-only effect, or another doubt; inactive means no such curve, though single readings can be large; an effect the other way counts as inactive or inconclusive. On the % scale 0 is the no-effect control and ±100 the full control effect; potency means the concentration at half of the fitted maximal effect.
SMILES,RORg inh,ELG1 repair inh,TDP1 cell noCPT,DT40 TDP1 CPT,ALOX12 inh,VP16 counter
Cc1cccc(C)c1NC(=O)C1(C)CSCC(=O)N1Cc1cccc(C(F)(F)F)c1 (stereo not drawn),·,·,26µM*,?,-9%,·
COc1ccc(OC)c(N2Cc3cc(C)c(C)cc3C2)c1,2%,15%,26µM*,?,?,2%
Cc1c(C#N)c(NC(=O)CCl)n(Cc2ccccc2)c1C,?,?,2.6µM*,2.6µM*,-10%,?
CC(=O)Nc1ccc(-c2ccnc3c2CC(C)(C(=O)NCc2ccc(F)c(F)c2)O3)cc1 (stereo not drawn),·,·,3.3µM*,5.8µM*,?,·
c1ccc(C2Nc3ccccc3-c3nc4ccccc4n32)nc1 (stereo not drawn),8.9µM*,-8%,?,?,1%,-9%
O=S(=O)(c1cccc2c(Cl)cccc12)N1CCCNCC1,-3%,·,5.8µM*,9.2µM*,?,-14%
O=C(O)CCCc1nc(-c2ccccc2)no1,14µM*,3%,-18%,3%,-9%,?
S=c1nc(NCc2ccc3c(c2)OCO3)c2ccccc2[nH]1,13µM*,16%,2%,-8%,-3%,?
Cc1ccc(CN(C)C(=O)NC(c2ccc3c(c2)OCCCO3)C(C)C)c(C)c1 (stereo not drawn),·,·,·,·,16%,·
Cc1cc(=O)[nH]c(N/N=C/c2ccccc2C(F)(F)F)n1,-10%,12%,?,-1%,-6%,19%
COc1cccc(NC(=O)Nc2ccc(CC(=O)O)cc2)c1,?,19%,-12%,-4%,10%,20µM*
[O-]/C(=C(\C(=S)Nc1ccc(SC(F)F)cc1)[n+]1ccccc1)c1ccc(Cl)cc1Cl,-31%,15µM*,10µM*,10µM*,?,3%
CCCCc1c(-c2ccccc2OC)ncn1Cc1ccccc1,·,·,·,·,-29%,·
COc1ccc(Cl)cc1NC(=O)c1cc(-c2ccccc2O)n[nH]1,21%,13%,15µM*,?,17%,?
O=C(Nc1ccc2c(c1)OCCO2)C(c1ccccc1F)n1c(=O)c(-c2ccco2)nc2ccccc21 (stereo not drawn),·,·,?,8.2µM*,?,·
O=c1c2c3c(nn2ccn1Cc1cccc(C(F)(F)F)c1)CCCC3,·,·,·,·,2%,·
Cc1ccccc1[C@H]1C[C@@H](O)[C@@H](O)[C@@H]1NS(=O)(=O)c1ccc(C#N)cc1,·,·,·,·,4%[176 µM],·
CCc1nn(CCCC(=O)N2CCN(c3cccc(OC)c3)CC2)c(=O)c2cc3occc3n12,·,·,-27%,-19%,-17%,·
CCOC(=O)c1ccc(NC(=O)Nc2ccc3snnc3c2)cc1,·,·,2.9µM*,?,-15%,·
COC(=O)C1=C(C)NC(C)=C(C(=O)OC)C1c1ccc(N(C)C)cc1,-16%,23%,-8%,-28%,-23%,13%
COC(=O)N/N=C\c1ccccc1OC/C=C/c1ccccc1,?,?,?,?,·,18%
N#Cc1ccc(CCC(=O)OCc2ccc(C#N)cc2)cc1,·,·,·,·,-4%,·
Cc1ccc(N(C(=O)c2ccc(C(C)(C)C)cc2)C2C=CS(=O)(=O)C2)cc1Cl (stereo not drawn),·,·,·,·,-19%,·
CCN1CCN(S(=O)(=O)c2ccc(C(=O)Nc3sc4c(c3C(N)=O)CCN(CC)C4)cc2)CC1,-18%,-12%,-18%,?,41%,-11%
c1ccc2c(-c3cc(C4CCNCC4)[nH]n3)cccc2c1,0%,-13%,?,21µM*,-8%,2%
SMILES,RORg inh,ELG1 repair inh,TDP1 cell noCPT,DT40 TDP1 CPT,ALOX12 inh,VP16 counter
CC1=C(C)/C(=N\OS(=O)(=O)c2ccc(C)cc2)C=CC1=O,5µM*,?,0.65µM*,0.58µM*,?,2µM*
CC(NCC(=O)Nc1cc(S(=O)(=O)N2CCCCCC2)ccc1Cl)c1ccccc1 (stereo not drawn),23%,?,13µM*,18µM*,-19%,1%
COc1cccc(S(=O)(=O)N2CCC3(CC2)C(OC)C(=O)N3c2cccc(F)c2)c1 (stereo not drawn),·,·,·,·,-17%,·
Cc1cc(NC(=O)c2ccc(C)c([N+](=O)[O-])c2)no1,6.3µM*,?,10%,4%,-2%,-11%
S=C(NNc1ccnc2cc(Cl)ccc12)Nc1ccc(Cl)cc1Cl,0%,21µM*,3.7µM*,4.6µM*,?,-21%
Cc1nc(NCCC(C)C)sc1C(=O)NCc1ccco1,·,·,·,·,6%,·
CCOC(=O)c1ccc(P(=O)(c2ccccc2)c2ccccc2)cc1,-10%,?,23µM*,?,1%,3%
O=C(c1ccccc1)C(CCC(CN1CCOCC1)C(=O)c1ccccc1)CN1CCOCC1 (stereo not drawn),?,?,1.5µM*,0.73µM*,?,7.9µM*
COCCN1C(=O)[C@H]2CN(Cc3cccc(C(F)(F)F)c3)C[C@H]2C1=O,·,·,·,·,58%,·
O=C(CSc1nnc(CN2CCCCC2)n1-c1ccccc1)c1ccc2c(c1)OCO2,-3%,-11%,21µM*,?,-6%,-3%
Cc1ccc(NC(=O)C2CCCN2S(=O)(=O)c2ccc3c(c2)CCCC(=O)N3)cc1C (stereo not drawn),·,·,21µM*,?,-7%,·
COCOc1cccc(CN2CCC2(C)C(=O)Nc2ccc(C)c(O)c2)c1 (stereo not drawn),·,·,18µM*,26µM*,-10%,·
N#CC[n+]1cccc(Br)c1,·,·,1%,2%,·,·
COC(=O)c1ccc(C2NC(=S)N(c3ccccc3)C(C)=C2C(=O)Nc2ccccc2OC)cc1 (stereo not drawn),10µM*,-7%,0%,?,?,?
COc1ccccc1-c1coc2cc(OS(C)(=O)=O)ccc2c1=O,·,·,·,·,-27%,·
CCCn1c(C)cc(C(=O)COc2ccc(S(=O)(=O)N(CC)CC)cc2[N+](=O)[O-])c1C,24%,16µM*,23µM*,21µM*,-4%,-6%
Cc1ccc(C(=O)NNC(=S)NC(=O)c2ccco2)cc1,-5%,?,12µM*,7.3µM*,-27%,-15%
COCCN1C(=O)[C@@H]2C[C@@H](CN2C(=O)c2cncnc2)Oc2ccccc21,·,·,·,·,-18%[176 µM],·
